Laboratory results: PubChem BioAssay (EPA / NIEHS)
Calls of active or inactive are those of the source. How the source made its calls: active means hit-call score of the fitted dose curve at least 0.9, where 1 is the maximum; inactive means score below 0.9.

target: Bile acid receptor (Homo sapiens) (UniProt Q96RI1); experiment: ATG_IR1_CIS: Attagene CIS-FACTORIAL HepG2 Assay for human Nuclear Receptor Subfamily 1 Group H Member 4 (NR1H4), IR1 submotif (AID 2282946); settings: IR1 reporter transcription, actives raise or lower the signal
Method: ATG_CIS is a cell-based, multiplexed-readout assay that uses HepG2, a human liver cell line, with measurements taken at 24 hours after chemical dosing in a 24-well plate.ATG_IR1_CIS is one of 52 assay component(s) measured or calculated from the ATG_CIS assay. It is designed to make measurements of mRNA induction, a form of inducible reporter, as detected with fluorescence intensity signals by Reverse transcription polymerase chain reaction (RT-PCR) and Capillary electrophoresis technology.Data from the assay component ATG_IR1_CIS was analyzed into 1 assay endpoint. This assay endpoint, ATG_IR1_CIS, was analyzed with bidirectional fitting relative to DMSO as the negative control and baseline of activity. Using a type of inducible reporter, measures of mRNA for gain or loss-of-signal activity can be used to understand the reporter gene at the transcription factor-level as they relate to the gene NR1H4. Furthermore, this assay endpoint can be referred to as a primary readout, because this assay has produced multiple assay endpoints where this one serves a reporter gene function. To generalize the intended target to other relatable targets, this assay endpoint is annotated to the nuclear receptor intended target family, where the subfamily is non-steroidal.
Human liver HepG2 cells are transiently transfected with multiple reporter transcription units (MRTUs) in 6-well plates using FuGene 6 reagent (Roche; 3 ml FuGene/1 mg DNA). The MRTU constructs are regulated by a cis-regulating element (promoter). […] A major difference between the CIS and TRANS system is that in CIS activities of endogenous TFs are measured, whereas the TRANS assay evaluates changes in activities of exogenous, chimeric NR-Gal4 proteins. […] At the end of 24 hour incubation, total RNA was isolated using TriZol reagent (Invitrogen). The isolated RNA is then reverse-transcribed using oligo(dT) primer and Mo-MLV reverse transcriptase (Invitrogen) with DNAse I (Ambion) treatment for 30 min. The one-tenth of the produced cDNA was amplified by PCR using Taq DNA polymerase (Invitrogen) and two reporter sequence-specific primers. The PCR products were fluorescently labeled by primer extension with 6-arboxyfluorescein (6-FAM) 5'-labeled reporter sequence-specific primer (2 min at 95 C, 20 s at 68 C and 10 min at 72 C) and these products were digested with 5U of HpaI (New England Biolabs) for 2h at 37 C. The fragments were purified using Qiaquick PCR columns (Qiagen), analyzed on an ABI 3130xL genetic analyzer (Applied Biosystems) with peak positions identified by using a set of X-rhodamine (ROX)-labeled MapMarker1000 molecular weight standards (BioVentures). The raw capillary electrophoresis data was processed using Attagraph software (Attagene).

Bile acid receptor (Homo sapiens), sequence (Q96RI1 whole entry, looked up): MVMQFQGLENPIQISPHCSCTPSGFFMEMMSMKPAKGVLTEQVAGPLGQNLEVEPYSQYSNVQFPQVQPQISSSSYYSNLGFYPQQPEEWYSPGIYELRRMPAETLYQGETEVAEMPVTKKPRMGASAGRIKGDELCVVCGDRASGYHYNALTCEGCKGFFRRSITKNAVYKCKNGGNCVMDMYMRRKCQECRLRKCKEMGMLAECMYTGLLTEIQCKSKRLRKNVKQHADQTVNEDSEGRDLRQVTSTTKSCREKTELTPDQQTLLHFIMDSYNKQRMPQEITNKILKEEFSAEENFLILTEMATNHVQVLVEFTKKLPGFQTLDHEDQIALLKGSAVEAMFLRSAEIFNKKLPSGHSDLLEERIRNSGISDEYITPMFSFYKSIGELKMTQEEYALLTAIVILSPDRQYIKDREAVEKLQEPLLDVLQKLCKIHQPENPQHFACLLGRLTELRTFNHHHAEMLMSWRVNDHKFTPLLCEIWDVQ

SMILES | outcome | AC50
CC(CO)OC(C)CO (stereo not given) (tested in a mixture with another compound) | inactive | –
COCCOCCOC | inactive | –
CCOC(=O)C(C)(C)Oc1ccc(Cl)cc1 | inactive | –
C=CCOC(=O)c1ccccc1C(=O)OCC=C | – | 25.9 µM (active)
COc1cc(-c2nc(NC(=O)c3cc4cc(C)cc(C)c4n3CC(=O)O)sc2CCC2CCCCC2)c(OC)cc1Cl | inactive | –
O=c1[nH]cc(F)c(=O)[nH]1 | inactive | –
C[Si]1(C)O[Si](C)(C)O[Si](C)(C)O[Si](C)(C)O1 | inactive | –
Oc1ccc2ccccc2c1N=Nc1ccccc1 | inactive | –
NC(=O)Cn1c(=O)cc(CCN2CCN(c3nccc4sccc34)CC2)c2ccc(F)cc21 | inactive | –
CC(=O)OCCOCCOCCOC(C)=O | inactive | –
Nc1nc(N)c2nc(CNc3ccc(C(=O)N[C@@H](CCC(=O)O)C(=O)O)cc3)cnc2n1 | inactive | –
CCc1c(C(=O)NN2CCCCC2)nn(-c2ccc(Cl)cc2Cl)c1-c1ccc(Br)cc1 | – | 2.4 µM (active)
Cc1ccccc1Cl | inactive | –
COc1cc(/C=C/C(=O)CC(=O)/C=C/c2ccc(O)c(OC)c2)ccc1O | – | 51 µM (active)
Cc1nc(C)nc(N2C[C@@H](C)N(c3ccnc([C@@H](C)O)n3)[C@@H](C)C2)n1 | inactive | –
Cc1c(C(=O)O)c(O)cc2c1C(=O)c1c(O)c([C@@H]3O[C@H](CO)[C@@H](O)[C@H](O)[C@H]3O)c(O)c(O)c1C2=O | inactive | –
Nc1ccc(S(=O)(=O)c2ccc(N)cc2)cc1 | inactive | –
O=C(O)Cc1ccccc1Nc1c(Cl)cccc1Cl | inactive | –

SMILES | outcome | AC50
CC1(C)CC(N=C=O)CC(C)(CN=C=O)C1 (stereo not given) | inactive | –
CCCCc1ccc2c(n1)[C@@H](c1ccc(OC)cc1C[C@H](C)C(=O)O)[C@H](C(=O)O)[C@H]2c1ccc2c(c1)OCO2 | inactive | –
NS(=O)(=O)c1cc2c(cc1Cl)NCNS2(=O)=O | – | 3.7 µM (active)
Cc1cc(=O)[nH]c(=S)[nH]1 | inactive | –
CCCCCCCCCCCC(=O)OC | inactive | –
Cc1nc(-c2ccc3c(c2)CCN(CCC2CCC(NC(=O)/C=C/c4ccc(F)cc4)CC2)CC3)no1 (stereo not given) | inactive | –
O=C(O)CCCCC(=O)O | inactive | –
COc1cc(C=O)ccc1O | inactive | –
CNC(=O)[C@H]1O[C@@H](n2cnc3c(NCc4cc(Cl)ccc4OCc4cc(C)no4)ncnc32)[C@H](O)[C@@H]1N | inactive | –
Cc1ccc(Cl)cc1 | inactive | –
CCCCCCCCCCO | inactive | –
CN1CCN(Cc2cc(-c3ccc4[nH]c(=O)oc4c3)co2)[C@@H](c2ccc(F)cc2)C1 | inactive | –
CN[C@H]1CC[C@@H](c2ccc(Cl)c(Cl)c2)c2ccc(S(N)(=O)=O)cc21 | inactive | –
FC(F)(F)C(F)(F)C(F)(F)C(F)(F)C(F)(F)C(F)(F)CCI | inactive | –
Cc1cc(NC(=O)C(=O)O)cc(C)c1Oc1ccc(O)c2c1CCC2 | inactive | –
COc1cc(S(=O)(=O)O)c(C)cc1N=Nc1c(O)ccc2cc(S(=O)(=O)O)ccc12 | inactive | –
CCCCN(CCCC)CCCC | inactive | –
